# Source: PubChem BioAssay
# Hits are enriched below; roughly 3.7% of the tested compounds scored in any of these assays.
# TIM10 inh = growth inhibitors of isogenic TIM10 control yeast, primary screen, counter-screen for tim10-1 yeast inhibitor project, luminescence, uHTS. S. cerevisiae TIM10 strain growth, BacTiter-Glo luminescence, 24 h. AID 463195, 2010. inhibition, % at 10 µM. 1.4% of 330,000 active;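 active = inhibition of 40% or more at the single tested concentration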;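 note: wild-type TIM10 isogenic control strain grown at permissive 25 °C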
# NLRP3 yeast inh = NALP3 inflammasome inhibitors in reconstituted yeast, primary screen, luminescence, uHTS. AID 2825, 2010. Yeast reconstituted NLRP3/ASC/caspase-1, beta-gal luminescence, 24 h. inhibition, % at 10 µM. 0.39% of 330,000 active;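 active = inhibition of 50% or more; inactive = inhibition below 50%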;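 note: plate controls were induced DMSO wells for no effect and uninduced yeast grown without galactose for full effect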
# tim23-1 inh = growth inhibitors of tim23-1 mutant yeast, primary screen, luminescence, uHTS; S. cerevisiae tim23-1 growth, BacTiter-Glo luminescence, 24 h; inhibition, % at 20 µM; 1.3% of 330,000 active; AID 463212, 2010;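 active = growth inhibition of the mutant yeast at or above 50%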;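 note: temperature-sensitive mutant grown at 25 °C; plate controls were DMSO-treated mutant yeast for no effect and medium wells lacking yeast for full effect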
# PfHsp90 set2 = growth inhibition of PfHsp90-expressing yeast, primary screen, antimalarial PfHsp90 inhibitor project, S. cerevisiae, BacTiter-Glo luminescence, single point, set 2 | BacTiter-Glo ATP, 48 h; yeast lacking PDR1 and PDR3 efflux regulators | inhibition, % at 9.4 µM | 0.32% of 310,000 active | AID 504621, 2011;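 active = every replicate shows inhibition above about 80%, whatever the replicate mean, limit read from the data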;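 note: 0% = DMSO neutral controls and 100% = 20 µM radicicol positive controls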
# tim10-1 inh = growth inhibitors of tim10-1 mutant yeast, primary screen, luminescence, uHTS | S. cerevisiae tim10-1 ts strain growth, BacTiter-Glo, 24 h | inhibition, % at 20 µM | 2.2% of 330,000 active | AID 463190, 2010;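 active = inhibition of at least 40%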;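 note: mutant grown at 25 °C; 0% = DMSO wells with yeast and 100% = wells holding no yeast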
# tim10-1 confirm = growth inhibitors of tim10-1 mutant yeast, confirmation, single concentration, luminescence, S. cerevisiae | shares compounds with tim10-1 inh | S. cerevisiae tim10-1 ts strain growth, BacTiter-Glo, 24 h | inhibition, % at 20 µM | 56% of 7,400 active | AID 463213, 2010;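 active = inhibition of yeast growth at or above a set limit in either of two repeat tests at 20 µM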;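 note: tim10-1 mutant grown at permissive 25 °C to find synthetic lethal compounds; 0% = DMSO yeast wells and 100% = medium wells without yeast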
# tim10 confirm = growth inhibitors of wild-type TIM10 yeast, confirmation, counter-screen for tim10-1 synthetic lethality project, single concentration, luminescence, S. cerevisiae; AID 463215, 2010; inhibition, % at 10 µM; shares compounds with TIM10 inh; S. cerevisiae tim10 strain growth, BacTiter-Glo luminescence, 24 h; 63% of 4,600 active;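 active = inhibition of yeast growth at or above a set limit in either of two replicates at 10 µM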;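 note: this counterscreen used the strain with wild-type TIM10; 0% = yeast with DMSO and 100% = medium wells lacking yeast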
# tim23-1 conf = tim23-1 mutant yeast growth inhibitors, confirmation, luminescence, single concentration. S. cerevisiae tim23-1 growth, BacTiter-Glo luminescence, 24 h. AID 463218, 2010. 83% of 4,400 active. shares compounds with tim23-1 inh. inhibition, % at 20 µM;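 active = inhibition above about 39% in either of two replicate wells at 20 µM, limit read from the data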;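 note: temperature-sensitive tim23-1 mutant grown at 25 °C; 0% = DMSO wells with yeast and 100% = medium wells without yeast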
# The depositor's hits bear a star; x = no result shown.
SMILES,TIM10 inh,NLRP3 yeast inh,tim23-1 inh,PfHsp90 set2,tim10-1 inh,tim10-1 confirm,tim10 confirm,tim23-1 conf
CCOc1ccc(C(CCc2ccccc2)NC(=O)c2ccccc2F)cc1OCC (stereo unspecified),0,9,21,x,10,x,x,x
Cc1cccc(C(=O)O/N=C2/CC3CCC2(C)C3(C)C)c1 (stereo unspecified),65*,8,59*,22,50*,65*,70*,66*
O=C(Nc1cccnc1Cl)C1CCCN(c2ncnc3c2nc2n3CCCCC2)C1 (stereo unspecified),4,20,14,-5,14,x,x,x
Nc1c(C(=O)O)sc2nc3c(cc12)CCCC3,18,20,5,x,1,x,x,x
O=C(Nc1ccccc1Cl)N1CCCN(c2nc(-c3ccccc3)ns2)CC1,46*,6,55*,-5,43*,28,33*,45*
CCC1CSC(Nc2ccc(C(=O)/C=C/c3ccc(Br)cc3)cc2)=N1 (stereo unspecified),50*,13,54*,-2,45*,51*,48*,55*
COCc1cccc(C2=CC(=O)C[C@H](c3ccc(F)cc3)C2)c1,-2,1,39,-38,16,x,x,x
COc1ccc(N(C)S(=O)(=O)c2ccc3c(c2)NC(=O)CC(=O)N3)c(OC)c1,3,5,4,-11,-12,x,x,x
O=C(Nc1nc(-c2ccco2)c(-c2ccco2)s1)C1CCC1,46*,-6,66*,-16,45*,59*,48*,60*
O=[N+]([O-])c1ccc(Cl)cc1C=NNc1ccccn1,x,x,x,3,x,x,x,x
COc1ccc(-c2cc(C(=O)N3CCN(c4ncccn4)CC3)c3ccccc3n2)c(OC)c1,59*,24,51*,-16,66*,52*,7,13
O=C(CCC(=O)Nc1ccc(Cl)cc1Cl)N/N=C/c1ccc([N+](=O)[O-])o1,45*,15,92*,x,64*,43*,51*,88*
O=Cc1cc2ccccc2nc1SCc1ccc(Cl)cc1,50*,14,78*,x,64*,55*,63*,64*
O=C(CS(=O)c1ccc(C(F)(F)F)cc1[N+](=O)[O-])Oc1ccccc1 (stereo unspecified),70*,-19,72*,-9,50*,57*,46*,75*
Cc1ccc(C(=O)Nc2ccccc2C(=O)NCc2cccnc2)cc1,9,9,11,1,25,x,x,x
CCN(CC)C(=O)n1c(Cc2ccccc2)nc2ccccc21,9,11,23,-2,17,x,x,x
CCOc1cc(C)cc2oc(=O)cc(-c3ccccc3)c12,-1,42,35,-44,33,x,x,x
O=C(CNC1CCCCC1)Nc1cccc([N+](=O)[O-])c1,0,15,3,1,-4,x,x,x
Cc1cccc(C(=O)Oc2ccc(/C=N/NC(=O)Cc3ccc([N+](=O)[O-])cc3)cc2)c1,-12,3,-8,-5,-2,x,x,x
S=C(Nc1ccccc1)N1CCn2c1nc1ccccc12,42*,33,66*,1,56*,33*,44*,55*
Nc1cc(Cl)nc(N/N=C/c2c(O)ccc3ccccc23)n1,45*,46,66*,-3,50*,38*,-9,70*
CN(C)c1cc[n+](Cc2c(Cl)cccc2Cl)cc1,-30,8,-6,58,2,x,x,x
NC(=S)N/N=C/c1ccccc1OCCSc1ccc(Cl)cc1,57*,17,54*,-29,43*,32*,3,34
COc1ccc(Cn2ccnc2SCC(=O)NC2CCCC2)cc1,13,17,20,-3,14,x,x,x
CCc1ccc2c(c1)C1(NN=C(c3ccc(C)cc3)S1)C(=O)N2 (stereo unspecified),40*,9,83*,-73,92*,88*,10,81*
SMILES,TIM10 inh,NLRP3 yeast inh,tim23-1 inh,PfHsp90 set2,tim10-1 inh,tim10-1 confirm,tim10 confirm,tim23-1 conf
Nn1c(Nc2ccccc2)nc2sc3c(c2c1=O)CCCC3,51*,8,23,8,45*,24,25,x
O=C(Nc1ccc(NC(=O)C2CC2)nc1)c1cccs1,28,0,12,22,3,x,x,x
CCCCCCOc1ccc(N2C(=O)CC(N(CCc3ccc(S(N)(=O)=O)cc3)C(C)=O)C2=O)cc1 (stereo unspecified),23,15,18,-24,15,x,x,x
O=[N+]([O-])c1ccc(Nc2ccccc2)c2nonc12,45*,22,60*,-13,49*,37*,39*,67*
CCC(C)Nc1nc(N)c([N+](=O)[O-])c(Nc2ccccc2OC)n1 (stereo unspecified),23,-7,53*,-80,43*,17,x,49*
Cc1ccc(C(=O)C(C)N(C(=O)c2ccc(Cl)cc2Cl)N2C(=O)CCCC2=O)cc1 (stereo unspecified),24,11,12,14,21,x,x,x
CCOC(=O)c1c(S(=O)(=O)N2CCCC(C(=O)Nc3ncccc3C)C2)c(C)n(C)c1C (stereo unspecified),0,-4,12,9,22,x,x,x
CCc1ccc(/C=N/Nc2ncnc3nc[nH]c23)cc1,-3,12,19,18,12,x,x,x
Brc1ccc(N=NNc2ccccc2)cc1,15,23,33,-10,31,x,x,x
Cc1ccccc1C(=O)O/N=C(\N)c1ccccc1,53*,23,57*,-11,55*,58*,50*,68*
O=C(c1ccccc1)N(C(=O)c1ccccc1)N1CCCC1,x,x,x,-20,x,x,x,x
Cc1nc(N2CCN(c3ccccc3)CC2)[nH]c(=O)c1C,-2,0,-2,2,-3,x,x,x
Cc1ccc(Cl)cc1NC1=C/C(=N\S(=O)(=O)c2cccs2)c2ccccc2C1=O,74*,16,52*,11,71*,66*,69*,65*
Cc1ccc(C(=O)ONc2ccc(N=O)cc2)cc1,39,15,71*,x,58*,49*,x,63*
